Data on 13 compounds can be found in PubChem BioAssay (Tox21).

“And” between values parts separate entries of the source, which are not always exact repeats. Identical values can stand only once. Results filed as inconclusive are left out. Some compounds were tested as several samples or in several runs, with calls that do not always agree. The source made the active and inactive calls. Unless noted, calls come from the whole dose curve; as a rule, active = well fitted curve in the direction sought with a large enough effect in the repeat runs; inconclusive = weak or mixed curves; inactive = no such curve, though single readings can be large; an effect the other way counts as inactive or inconclusive.

Assay [1] in a line: qHTS assay to identify aromatase inhibitors - cell viability counter screen (AID 743084;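 note: cells stimulated with testosterone during compound exposure; nearly all actives have a fitted effect of over 55% in size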; note: potency is the fitted concentration of half-maximal effect). (Quantitative high-throughput screening tests each substance at several concentrations.)
The target in assay [2] is Aryl hydrocarbon receptor (Homo sapiens) (UniProt P35869). The assay is described as follows: qHTS assay to identify small molecule that activate the aryl hydrocarbon receptor (AhR) signaling pathway (AID 743085).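 For activation: HG2L7.5c1 human HepG2 liver cells with stably integrated DRE-driven firefly reporter; series mostly up to about 70 µM.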 Note: nearly all actives have a fitted effect of over 15% in size. Note: potency is the fitted concentration of half-maximal effect. The gist of the method:
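Measured in HG2L7.5c1 cells: CellTiter-Fluor signal (30 min incubation, 37C) for viability, then luciferase luminescence (30 min, room temperature). Compound contact time was 24 h at 37C, following a 5 h pre-incubation.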

Assay [3] in a line: qHTS assay to identify small molecule that activate the aryl hydrocarbon receptor (AhR) signaling pathway - cell viability counter screen (AID 743086). Note: nearly all actives have a fitted effect of over 45% in size. Note: potency is the fitted concentration of half-maximal effect. The gist of the method: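 HepG2-AhR-luc (HG2L7.5c1) cells, 4000/well, were preincubated 5 h at 37C, exposed to compound in qHTS format for 24 hr at 37C, then given CellTiter-Fluor for 30 min; viability was read as fluorescence in the reporter wells.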

In assay [4] the target is Peroxisome proliferator-activated receptor gamma (Homo sapiens) (UniProt P37231). The assay is described as follows: qHTS assay to identify small molecule antagonists of the peroxisome proliferator-activated receptor gamma (PPARg) signaling pathway (AID 743191; calls by dose curve; note: nearly all actives have a fitted effect of over 30% in size; note: potency is the fitted concentration of half-maximal effect). The gist of the method:
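GeneBLAzer PPARg UAS-bla HEK293H cells carrying a UAS-driven beta-lactamase reporter were plated at 3000 cells/well, preincubated 5 h at 37C, then given compound for 17 h at 37C; LiveBLAzer B/G FRET substrate was read after 1 h at room temperature.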

The nature of assay [5]: qHTS assay to identify small molecule antagonists of the peroxisome proliferator-activated receptor gamma (PPARg) signaling pathway - cell viability counter screen (AID 743194). Note: nearly all actives have a fitted effect of over 55% in size. Particulars: Potency: co-treated with 50 nM rosiglitazone. The gist of the method: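 PPARg-UAS-bla HEK293H cells were plated, rested 5 h at 37 C, then treated with compounds plus rosiglitazone (50 nM final) for 17 h at 37 C; viability was then read by CellTiter-Glo luminescence after 30 min at room temperature.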

A short description of assay [6]: qHTS assay for small molecule agonists of the antioxidant response element (ARE) signaling pathway (AID 743202; active = well fitted activation curve with a large enough effect in the signal ratio in the repeat runs, not every such curve was filed as active; the % refers to the signal ratio). The gist of the method:
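Steps: seed ARE-bla HepG2 cells (2,000/well); incubate 5 h at 37 C; add compounds by pin tool; incubate 16 h at 37 C; add FRET substrate; read fluorescence after 2 h at RT.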

The nature of assay [7]: qHTS assay for small molecule agonists of the antioxidant response element (ARE) signaling pathway - cell viability counter screen (AID 743203; calls by dose curve; note: nearly all actives have a fitted effect of over 55% in size; note: potency is the fitted concentration of half-maximal effect). An outline of the steps: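 ATP content via CellTiter-Glo luminescence served as the viability measure. Cells: ARE-bla HepG2, 2,000 per well. Exposure: 16 hrs, 37C/5% CO2.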
Assay [8] can be described thus: qHTS assay for small molecule activators of the heat shock response signaling pathway - cell viability counter screen (AID 743209). Note: nearly all actives have a fitted effect of over 50% in size. An outline of the steps: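 Compounds dissolved in DMSO were added to overnight-plated HSE-bla HeLa cells and left 5 h at 37 C. Cell viability was quantified by luminescence using CellTiter-Glo.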
Assay [9] in a line: qHTS assay for small molecule activators of the heat shock response signaling pathway (AID 743210; active = well fitted activation curve with a large enough effect in the signal ratio in the repeat runs, with a control signal flat, not every such curve was filed as active; the % refers to the signal ratio;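 note: HeLa cells with beta-lactamase reporter driven by heat shock elements; series mostly up to about 63 µM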). An outline of the steps:
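Activation of heat shock element-controlled beta-lactamase expression is measured in HeLa cells by LiveBLAzer FRET fluorescence, with compound exposure lasting 5 h at 37 C and substrate loading 2.5 h at room temperature.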

The nature of assay [10]: qHTS assay to identify small molecule agonists of the peroxisome proliferator-activated receptor delta (PPARd) signaling pathway - cell viability counter screen (AID 743211). Note: nearly all actives have a fitted effect of over 55% in size. Note: potency is the fitted concentration of half-maximal effect. An outline of the steps: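 Following 5 h plating at 37 C and 5% CO2, PPARd UAS-bla HEK293H cells took up test compounds for 17 h. Viability was quantified by luminescence 30 min after CellTiter-Glo addition at room temperature.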

Assay [11] has as its target Peroxisome proliferator-activated receptor delta (Homo sapiens) (UniProt Q03181). Briefly: qHTS assay to identify small molecule agonists of the peroxisome proliferator-activated receptor delta (PPARd) signaling pathway (AID 743212; calls by dose curve). An outline of the steps: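 Cells expressing a UAS-driven beta-lactamase reporter (PPARd-bla HEK293H) were given test compounds after a 5 h settle and kept at 37 C. Reporter activity was then measured as FRET fluorescence using LiveBLAzer B/G substrate.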

A short description of assay [12]: qHTS assay to identify small molecule antagonists of the peroxisome proliferator-activated receptor delta (PPARd) signaling pathway - cell viability counter screen (AID 743213). Note: nearly all actives have a fitted effect of over 50% in size. An outline of the steps: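 Luminescence from CellTiter-Glo, added after the bla read and incubated 30 min at room temperature, gives viability of HEK293H PPARd-bla cells exposed to compounds for 17 h at 37 C with 300 nM L165041.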

In assay [13] the target is Peroxisome proliferator-activated receptor delta (Homo sapiens) (UniProt Q03181). Briefly: qHTS assay to identify small molecule antagonists of the peroxisome proliferator-activated receptor delta (PPARd) signaling pathway (AID 743215; active = well fitted inhibition curve with a large enough effect in the signal ratio in the repeat runs, not every such curve was filed as active; the % refers to the signal ratio;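 note: cells stimulated with agonist L165041 at 300 nM final during compound exposure; series mostly up to about 62 µM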). An outline of the steps: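 Here, a reporter line (HEK293H, beta-lactamase under a UAS) measures PPARd signaling. Compounds are tested against agonist L165041 at 300 nM final concentration over 17 h at 37 C, with fluorescence read after substrate.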

Assay [14] deals with Bile acid receptor (Homo sapiens) (UniProt Q96RI1). Briefly: qHTS assay to identify small molecule antagonists of the farnesoid-X-receptor (FXR) signaling pathway (AID 743217; active = well fitted inhibition curve with a large enough effect in the signal ratio in the repeat runs, not every such curve was filed as active; the % refers to the signal ratio). An outline of the steps: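 Test compounds are pin-transferred onto FXR-bla HEK 293T cells, then chenodeoxycholic acid is added at 50 uM final. After 16 h at 37 °C, LiveBLAzer B/G substrate is applied for 2 h at room temperature and fluorescence read.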

The nature of assay [15]: qHTS assay to identify small molecule agonists of the farnesoid-X-receptor (FXR) signaling pathway - cell viability counter screen (AID 743218). Note: nearly all actives have a fitted effect of over 45% in size. Note: potency is the fitted concentration of half-maximal effect. The gist of the method:
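Quantitative HTS counter screen measuring ATP-based viability via CellTiter-Glo luminescence in HEK 293T cells carrying a UAS-driven beta-lactamase reporter, after 16 h compound exposure at 37 C.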

Assay [16] addresses Bile acid receptor (Homo sapiens) (UniProt Q96RI1). Briefly: qHTS assay to identify small molecule agonists of the farnesoid-X-receptor (FXR) signaling pathway (AID 743220; active = well fitted activation curve with a large enough effect in the signal ratio in the repeat runs, not every such curve was filed as active; the % refers to the signal ratio). The gist of the method: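 FXR-UAS-bla HEK 293T cells carrying a UAS-driven beta-lactamase reporter were plated for 5 h at 37C/5% CO2, then exposed to DMSO-dissolved Tox21 10K compounds for 16 h at 37C. A LiveBLAzer B/G FRET substrate was loaded for 2 h at room temperature before fluorescence reading.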

Assay [17] in a line: qHTS assay to identify small molecule antagonists of the farnesoid-X-receptor (FXR) signaling pathway - cell viability counter screen (AID 743221; active = well fitted cell-killing curve with a large enough effect in the repeat runs, not every such curve was filed as active; note: nearly all actives have a fitted effect of over 50% in size). The gist of the method:
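Compound effects on cell number were measured as CellTiter-Glo luminescence in HEK 293T cells expressing FXR-UAS-bla, after 16 h at 37 C with 50 uM CDCA (final).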

The target in assay [18] is Vitamin D3 receptor (Homo sapiens) (UniProt P11473). Briefly: qHTS assay to identify small molecule agonists of the vitamin D receptor (VDR) signaling pathway (AID 743222; calls by dose curve). An outline of the steps:
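Tox21 cell reporter format: VDR-bla line, 16 h compound exposure in 5% CO2 at 37C, then fluorescence intensity after 2 h with LiveBLAzer B/G FRET substrate.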

The target is the same in assay [19]. The assay is described as follows: qHTS assay to identify small molecule antagonists of the vitamin D receptor (VDR) signaling pathway (AID 743223; active = well fitted inhibition curve with a large enough effect in the signal ratio in the repeat runs, not every such curve was filed as active; the % refers to the signal ratio). The gist of the method: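 Beta-lactamase activity in VDR-bla cells is measured by FRET substrate fluorescence (2 h, room temperature) after cells spend 16 h at 37C with test compound and 3 nM final 1alpha,25-dihydroxyvitamin D3.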

For assay [20], the target named is Peroxisome proliferator-activated receptor gamma (Homo sapiens) (UniProt P37231). The assay is described as follows: qHTS assay to identify small molecule agonists of the peroxisome proliferator-activated receptor gamma (PPARg) signaling pathway (AID 743094; active = well fitted activation curve with a large enough effect in the signal ratio in the repeat runs, not every such curve was filed as active; the % refers to the signal ratio). An outline of the steps:
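Agonism was assessed in a beta-lactamase reporter system, HEK293H cells with a stably integrated UAS-bla construct under PPARg control; the 17 h treatment at 37C preceded a 1 h room-temperature FRET substrate read.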

Sequence of Peroxisome proliferator-activated receptor delta (Homo sapiens) (Q03181 whole entry, looked up): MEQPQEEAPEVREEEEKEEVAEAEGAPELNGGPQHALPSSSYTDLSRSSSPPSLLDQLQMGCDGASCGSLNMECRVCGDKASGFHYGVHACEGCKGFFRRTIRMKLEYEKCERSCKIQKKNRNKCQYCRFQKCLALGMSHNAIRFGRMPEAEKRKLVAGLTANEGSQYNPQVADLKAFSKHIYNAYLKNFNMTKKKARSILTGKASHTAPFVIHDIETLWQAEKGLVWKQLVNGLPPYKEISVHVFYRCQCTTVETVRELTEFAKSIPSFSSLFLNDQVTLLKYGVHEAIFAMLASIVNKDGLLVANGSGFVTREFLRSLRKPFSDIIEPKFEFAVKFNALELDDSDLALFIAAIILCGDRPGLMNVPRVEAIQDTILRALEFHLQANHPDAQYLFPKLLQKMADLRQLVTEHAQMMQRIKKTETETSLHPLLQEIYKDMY
Sequence of Bile acid receptor (Homo sapiens) (Q96RI1 whole entry, looked up): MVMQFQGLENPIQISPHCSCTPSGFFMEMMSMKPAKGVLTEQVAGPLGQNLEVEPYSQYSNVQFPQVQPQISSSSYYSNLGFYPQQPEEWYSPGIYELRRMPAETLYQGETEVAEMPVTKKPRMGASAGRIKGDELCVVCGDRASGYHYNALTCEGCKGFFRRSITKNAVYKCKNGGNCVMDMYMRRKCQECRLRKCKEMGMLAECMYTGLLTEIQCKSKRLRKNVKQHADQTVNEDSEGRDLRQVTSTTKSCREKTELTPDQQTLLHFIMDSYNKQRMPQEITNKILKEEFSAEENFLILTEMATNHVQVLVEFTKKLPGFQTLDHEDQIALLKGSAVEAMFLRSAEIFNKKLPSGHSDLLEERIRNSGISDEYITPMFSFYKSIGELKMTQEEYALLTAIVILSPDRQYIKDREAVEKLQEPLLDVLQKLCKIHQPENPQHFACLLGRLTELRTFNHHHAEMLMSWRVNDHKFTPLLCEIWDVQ
Sequence of Vitamin D3 receptor (Homo sapiens) (P11473 whole entry, looked up): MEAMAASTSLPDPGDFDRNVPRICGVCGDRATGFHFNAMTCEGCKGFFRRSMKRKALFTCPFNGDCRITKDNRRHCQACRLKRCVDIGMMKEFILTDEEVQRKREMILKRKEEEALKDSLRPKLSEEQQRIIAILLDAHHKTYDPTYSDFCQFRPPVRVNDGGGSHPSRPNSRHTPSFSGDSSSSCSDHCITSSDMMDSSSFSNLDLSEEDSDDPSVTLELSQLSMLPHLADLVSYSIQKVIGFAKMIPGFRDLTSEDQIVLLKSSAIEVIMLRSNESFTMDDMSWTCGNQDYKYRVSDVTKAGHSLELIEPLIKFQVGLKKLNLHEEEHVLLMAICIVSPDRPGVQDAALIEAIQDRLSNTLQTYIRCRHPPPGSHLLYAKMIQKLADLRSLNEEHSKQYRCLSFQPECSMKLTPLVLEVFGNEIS
Sequence of Aryl hydrocarbon receptor (Homo sapiens) (P35869 whole entry, looked up): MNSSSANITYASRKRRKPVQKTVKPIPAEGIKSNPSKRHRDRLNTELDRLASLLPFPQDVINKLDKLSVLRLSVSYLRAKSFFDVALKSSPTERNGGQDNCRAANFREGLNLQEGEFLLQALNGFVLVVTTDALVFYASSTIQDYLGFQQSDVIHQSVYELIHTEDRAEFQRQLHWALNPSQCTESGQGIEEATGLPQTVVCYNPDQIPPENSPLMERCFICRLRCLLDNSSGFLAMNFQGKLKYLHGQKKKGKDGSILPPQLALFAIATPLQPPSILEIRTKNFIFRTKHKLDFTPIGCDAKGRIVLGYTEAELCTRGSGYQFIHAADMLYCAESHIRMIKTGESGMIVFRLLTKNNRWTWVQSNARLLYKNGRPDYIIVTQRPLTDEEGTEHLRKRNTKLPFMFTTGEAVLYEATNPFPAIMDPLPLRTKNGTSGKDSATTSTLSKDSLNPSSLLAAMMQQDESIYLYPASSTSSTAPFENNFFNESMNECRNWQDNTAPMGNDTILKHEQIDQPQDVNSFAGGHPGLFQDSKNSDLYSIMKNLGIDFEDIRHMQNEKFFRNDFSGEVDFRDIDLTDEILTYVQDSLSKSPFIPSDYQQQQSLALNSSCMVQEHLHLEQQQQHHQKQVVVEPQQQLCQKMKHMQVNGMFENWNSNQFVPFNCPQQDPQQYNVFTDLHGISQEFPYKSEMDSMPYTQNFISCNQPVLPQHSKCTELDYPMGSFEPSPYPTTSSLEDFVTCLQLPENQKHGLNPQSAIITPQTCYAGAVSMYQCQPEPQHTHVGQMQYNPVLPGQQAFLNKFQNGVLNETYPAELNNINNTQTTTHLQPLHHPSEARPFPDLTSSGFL
Sequence of Peroxisome proliferator-activated receptor gamma (Homo sapiens) (P37231 whole entry, looked up): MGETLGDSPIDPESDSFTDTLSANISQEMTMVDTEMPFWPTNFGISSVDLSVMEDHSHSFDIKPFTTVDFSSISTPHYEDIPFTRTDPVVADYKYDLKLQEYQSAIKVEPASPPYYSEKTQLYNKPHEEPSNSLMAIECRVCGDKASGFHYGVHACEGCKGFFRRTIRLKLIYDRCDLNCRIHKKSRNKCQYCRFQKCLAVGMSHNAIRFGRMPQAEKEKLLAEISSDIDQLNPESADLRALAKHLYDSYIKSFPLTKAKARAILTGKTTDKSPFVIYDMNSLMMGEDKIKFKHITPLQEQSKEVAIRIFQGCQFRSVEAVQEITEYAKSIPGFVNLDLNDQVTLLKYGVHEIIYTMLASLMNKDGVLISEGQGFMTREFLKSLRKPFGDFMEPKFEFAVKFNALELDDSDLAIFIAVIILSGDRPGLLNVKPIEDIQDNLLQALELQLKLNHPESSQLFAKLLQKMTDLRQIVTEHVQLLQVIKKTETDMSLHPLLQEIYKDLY

`ClP(Cl)(Cl)(Cl)Cl`: the Potency entry in assay [1], in assay [2], in assay [3], in assay [4], in [5] and in assay [6] was “inactive” throughout. Besides, the Potency result in assay [7], in assay [8], in [10], in assay [12], in [13] and in assay [14] was “inactive” in each case. For the same compound, the Potency entry in assay [15] and in assay [17] was “inactive” each time. For the same compound, the outcome in assay [9], in assay [11], in assay [16], in assay [18] and in assay [19] was inactive.

As for `O=C(OC1CCCCC1)c1ccccc1C(=O)OC1CCCCC1`, the Potency result in assay [1], in [2], in assay [3], in assay [20], in [7] and in assay [8] was “inactive” each time. In addition, the Potency result in assay [15] and in assay [17] was “inactive” each time. The call in assay [9] and in assay [19] was inactive. In addition, the Potency in assay [10] is 46 µM (active).

On to `C[N+](C)(C)CCCl`, for which the Potency entry in assay [1], in assay [2], in [3], in assay [6], in assay [7] and in assay [8] was “inactive” in each case. In addition, the Potency result in assay [10], in assay [12], in assay [13], in assay [15] and in assay [17] was “inactive” each time. The compound was called inactive in assay [9], in assay [11] and in assay [19].

On to `O=S1(=O)OC(c2cc(Br)c(O)c(Br)c2)(c2cc(Br)c(O)c(Br)c2)c2ccccc21`, for which the Potency is 25 µM (active) in assay [1] and 28.1 µM (active) in assay [3]. The Potency result in assay [2], in assay [4], in assay [6], in assay [13] and in assay [14] was “inactive” in each case. Besides, the compound was called inactive in assay [9], in [11], in [16] and in [18].

Take `CO/C=C(/C(=O)OC)c1ccccc1COc1cccc(C(F)(F)F)n1`: the Potency is 61.1 µM (active) in [1] and 4.36 µM (active) in [4]. Besides, the Potency entry in assay [2], in assay [3], in [8], in assay [12], in [15] and in assay [17] was “inactive” in each case. Moreover, the compound was classed as inactive in assay [9], in [16] and in assay [18].

In the case of `CN1C(=O)C(O)N=C(c2ccccc2)c2cc(Cl)ccc21` (centres undefined), the Potency result in assay [1], in assay [2], in [3], in assay [5], in assay [7] and in assay [8] was “inactive” in each case. Also, the Potency result in assay [10], in assay [15] and in assay [17] was “inactive” each time. In assay [11], the outcome was inactive.

Turning to `COP(=S)(OC)Oc1cc(Cl)c(I)cc1Cl`, the Potency result in assay [1], in assay [3], in assay [5], in assay [8], in [10] and in [12] was “inactive” throughout. Also, the Potency result in [13], in assay [14] and in assay [17] was “inactive” throughout. The results for the Potency in assay [2] and in assay [4] were 24.3 µM (active) and 27.5 µM (active), respectively. Moreover, the call in assay [11], in assay [16] and in [18] was inactive.

Take `CCOC(=O)[C@]1(c2ccccc2)Oc2ccccc2[C@@H]1N`: the Potency entry in assay [1], in assay [2], in assay [3], in assay [4], in [5] and in assay [8] was “inactive” in each case. Also, the Potency entry in assay [15] and in assay [17] was “inactive” each time. Moreover, the call in assay [9], in assay [11] and in assay [18] was inactive. Besides, in [10], the Potency was 54.9 µM (active).

As to `Cl/C=C\Cl`, the Potency result in [1], in assay [2], in [3], in [5], in assay [6] and in [7] was “inactive” throughout. Further, the Potency entry in assay [8], in assay [10], in assay [12], in assay [13], in [15] and in [17] was “inactive” each time. Further, the compound was called inactive in [11], in assay [18] and in [19].

Consider `CCCC(=O)Cl`, for which the Potency entry in assay [1], in assay [2], in [3], in assay [20], in assay [7] and in [8] was “inactive” each time. Further, the Potency result in [10], in assay [12], in assay [13], in assay [14], in assay [15] and in assay [17] was “inactive” each time. The compound was called inactive in [9], in assay [11], in assay [16], in [18] and in assay [19].

Take `CC(C)(C)C(O)C(Oc1ccc(Cl)cc1)n1cncn1` (centres undefined): the Potency result in assay [1], in [3], in assay [5], in assay [8] and in assay [17] was “inactive” in each case. For the same compound, the Potency in assay [2] was 18.6 µM (active).

With `O=[N+]([O-])c1ccc(F)c([N+](=O)[O-])c1`, the Potency result in assay [1] was “inactive and 30.9 µM (active)”; in assay [3], “inactive and 49 µM (active)”; in assay [7], 30.9 µM (active); in [15] it was 2.21 µM (active). In addition, the Potency entry in [2], in assay [20], in [8], in assay [13] and in [14] was “inactive” in each case. Further, the compound was called inactive in assay [11], in [16] and in [19].

Consider `CN(C)c1ccc(N(C)C)cc1`, for which the Potency result in [1], in [3], in [20], in assay [7], in assay [8] and in assay [12] was “inactive” in each case. In addition, the Potency result in [14], in assay [15] and in assay [17] was “inactive” in each case. Besides, in assay [2], the Potency is 61.3 µM (active). In addition, the compound was classed as inactive in [9] and in assay [16].
